According to PubChem BioAssay (NCI):
“And” between values parts separate entries of the source, which are not always exact repeats. Equal entries are not always repeated. About 79,000 compounds went through this panel and 15% of them were active in at least one assay; those are over-represented in the sample as a whole. The source made the active and inactive calls. Cut-off read from the data, not from the text of the source: active = growth inhibition above about 70%; inactive = the rest.

How the values were obtained:
[1] = NCI Yeast Anticancer Drug Screen. Data for the rad50 strain (AID 155);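 note: 0% = growth of vehicle-only cultures of the same strain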; conditions: S. cerevisiae rad50 strain growth inhibition; at 50.0 µM; hits give high values
How it was run: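 Yeast carrying a defined DNA repair defect were exposed to test compounds, and growth was compared with vehicle-treated controls to give percent inhibition.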

[2] = NCI Yeast Anticancer Drug Screen. Data for the mec2-1 strain (AID 157); conditions: S. cerevisiae mec2-1 strain, at 50.0 µM, hits give high values
How it was run: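 Vehicle-treated cultures served as reference for growth inhibition of compound-exposed mec2-1 yeast.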

[3] = NCI Yeast Anticancer Drug Screen. Data for the sgs1 mgt1 strain (AID 161);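 note: 0% = growth of cultures given vehicle only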; conditions: S. cerevisiae sgs1 mgt1 strain, at 50.0 µM, hits give high values
How it was run: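 Mutant yeast exposed to compound; growth scored against vehicle-only wells.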

[4] = NCI Yeast Anticancer Drug Screen. Data for the cln2 rad14 strain (AID 165);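 note: 0% = growth equal to vehicle treated cultures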; conditions: S. cerevisiae cln2 rad14 strain, at 50.0 µM, hits give high values
How it was run: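 Each compound was tested on cln2 rad14 yeast. Inhibition of growth was calculated against vehicle-exposed controls.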

[5] = NCI Yeast Anticancer Drug Screen. Data for the bub3 strain (AID 167); conditions: S. cerevisiae bub3 mutant strain, at 50.0 µM, hits give high values
How it was run: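 Compounds were applied to a genetically altered yeast strain carrying a cell-cycle control defect. Growth inhibition was scored against vehicle-treated controls.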

[6] = NCI Yeast Anticancer Drug Screen. Data for the mlh1 rad18 strain (AID 175); conditions: S. cerevisiae mlh1 rad18 strain growth inhibition; at 50.0 µM; hits give high values
How it was run: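 Vehicle-treated cultures served as the reference for growth inhibition in a yeast strain carrying DNA damage repair alterations exposed to each compound.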

Measured: growth inhibition

CCOS(=O)(=O)OCC
inactive: [1] 1.2% | [2] -12.1% | [3] 4.25% | [4] -0.45% | [5] -10.8% | [6] 14.2%

CN(C)c1ccc(C(=O)CCCN2CCC3(CC2)C(=O)NCN3c2ccccc2)cc1
inactive: [1] -13.9% | [2] 8.95% | [3] 5.9% | [4] -40.8% | [5] -1.05% | [6] -11.5%

[Mn+3].[O-][Cl+3]([O-])([O-])O.[O-]c1ccccc1C=NCCN1CC1.[O-]c1ccccc1C=NCCN1CC1
active: [1] 95.5% | [2] 98.7% | [3] 93.5% | [4] 87.1% | [5] 98.8% | [6] 84.2%

COc1cc(C2c3cc4c(c(O)c3C[C@H]3COC(=O)[C@@H]23)OCO4)cc(OC)c1O (some centres not stated)
inactive: [1] -25.7% | [2] -23.1% | [3] -16.8% | [4] 5.8% | [5] 2.85% | [6] -13.6%

C=C[CH2][Sn]([CH3])([CH3])[CH2]C=C
inactive: [1] 11.1% | [2] 4.35% | [3] 2.75% | [4] -19.4% | [5] -12.6% | [6] 4.75%

CCCC(C)c1ccc(SOO)cc1.[Fe] (configuration not stated)
inactive: [1] 19.9% | [2] 4.05% | [3] -13.7% | [4] -17.5% | [5] 8.5% | [6] -6.6%

O=C(Nc1cc(S(=O)(=O)F)ccc1Cl)Oc1ccc([N+](=O)[O-])cc1
inactive: [1] 17.4% | [2] 53.2% | [3] 38.3% | [4] 11.3% | [5] 20.1% | [6] 32.5%

CCCCCCC[CH2][Sn][CH2]CCCCCCC.Nc1ncnc2c1ncn2C1OC(CO)C2[OH+][OH+]C21 (configuration not stated)
inactive: [1] 19.9% | [2] 5.45% | [3] 9.35% | [4] -4% | [5] 2.3% | [6] 11.8%

CCOP(=S)(OCC)OP(=O)(CC)CC
inactive: [1] 3.1% | [2] -10.1% | [3] -1.7% | [4] 4.4% | [5] 9.2% | [6] -2.55%

CC1=NN(c2ccccc2)C(=O)C1N=Nc1ccc([As](=O)(O)O)c(O)c1 (configuration not stated)
inactive: [1] 15.9% | [2] -8.6% | [3] -6.8% | [4] -19.9% | [5] -26.5% | [6] -3.65%

O=C(O)c1ccccc1.O=C(O)c1ccccc1.O=C(O)c1ccccc1.O=C(O)c1ccccc1.[Cu].[Cu]
inactive: [1] 17.4% | [2] -10% | [3] 10.8% | [4] 3.85% | [5] 1.85% | [6] 17.1%

[C-]#[O+].[C-]#[O+].[C-]#[O+].[C-]#[O+].[C-]#[O+].[C-]#[O+].[C-]#[O+].[C-]#[O+].[C-]#[O+].[C-]#[O+].[Mn].[Mn]
inactive: [1] -21.1% | [2] -12.6% | [3] -15.2% | [4] -71.6% | [5] 4.45% | [6] -25.9%

Cc1cc(NC(=O)CCc2ccc(N3C(N)=NC(N)=NC3(C)C)cc2Cl)ccc1S(=O)(=O)F
inactive: [4] 4.55% | [5] 54%
active: [1] 72.5% | [2] 94.1% | [3] 94.7% | [6] 83.3%

COc1cc(CC[N+](C)(C)C)cc(OC)c1OC
inactive: [1] 4.95% | [2] 6.1% | [3] 7.85% | [4] 25.2% | [5] 9.5% | [6] 34.7%

COC(=O)C1C(O)CC2(O)CC(O)CC(O)C(O)CCC(O)CC(O)CC(=O)OC(C)C(C)C(O)C(C)/C=C/C=C/C=C/C=C/C=C/C=C/C=C/C(OC3OC(C)C(O)C(N)C3O)CC1O2 (configuration not stated)
inactive: [1] -6.8% | [2] 6.95% | [3] -4.9% | [4] 6.15% | [5] 1.6% | [6] -3.7%

CN(C)c1ccc(-c2ccc(N(C)C)cc2)cc1
inactive: [1] -10.6% | [2] 7.3% | [3] 5.45% | [4] 17.6% | [5] 3.2% | [6] -2.6%

CC(C)(C)C1=C(Br)C(F)(C(C)(C)C)OP1(=O)c1ccccc1 (configuration not stated)
active: [1] 88.7% | [2] 92.3% | [3] 90.5% | [4] 90.5% | [5] 90% | [6] 91.6%

O=[N+]([O-])c1ccc(CCl)cc1
inactive: [1] 16.4% | [2] 30.5% | [3] 10.7% | [4] -15% | [5] -23.9% | [6] 26.6%

CN(C)CCc1ccccc1
inactive: [1] -15.1% | [2] 2.35% | [3] 13.9% | [4] 20.8% | [5] -2.3% | [6] 11.1%

CC(=O)OC1CCC2(C)C3CCC4(C)C(c5ccc(=O)oc5)CC5OC54C3CCC2(O)C1 (configuration not stated)
inactive: [1] 40% | [2] 2.75% | [3] 19.6% | [4] -1.8% | [5] -2.2% | [6] 2.3%

CNC(C)C(O)c1ccccc1 (configuration not stated)
inactive: [1] 15.3% and 4.1% | [2] -14.3% and -2.1% | [3] 7.45% and -21.6% | [4] 14.9% and 10.5% | [5] 10% and -5.85% | [6] 13.3% and 8.9%

CN(C)C(=O)CCl
inactive: [1] 1.85% | [2] 6.15% | [3] 20.6% | [4] 9.9% | [5] -5.55% | [6] 7.25%

CC(=O)OCC1OC(OC(C)=O)C(N(CCCl)CCCl)C(OC(C)=O)C1OC(C)=O (configuration not stated)
inactive: [1] 2.2% | [2] 7% | [3] 6.75% | [4] 23.9% | [5] -2.25% | [6] -33.6%

CC1CC2C(CCC3(C)C2CC2(CC2)C3(C)O)C2(C)CCC(O)CC12O (configuration not stated)
inactive: [1] 12.6% | [2] 8.55% | [3] 19.9% | [4] -50% | [5] -7.35% | [6] 1.9%

COc1cc2c[n+](C)c3c4cc5c(cc4ccc3c2cc1OC)OCO5
inactive: [1] -11.7% | [2] -37.5% | [3] -28.1% | [4] -5.75% | [5] -26.3% | [6] -33.6%

CC12CCC(O)CC1CCC1C2CCC2(C)C(C3=CC(=O)OC3)CCC12O (configuration not stated)
inactive: [1] -42.8% | [2] -33.6% | [3] -18.8% | [4] -10.2% | [5] -23.2% | [6] -20.1%

C/C=N/Nc1ccc([N+](=O)[O-])cc1[N+](=O)[O-]
inactive: [1] 10.5% | [2] -6.35% | [3] -11.8% | [4] -14.9% | [5] 3.3% | [6] 16.8%

C[C@@]1(CCCCCCCCCCc2ccccc2)C[C@@]2(C)OC(=O)C[C@H]2OO1
inactive: [1] -15.1% | [2] -6.05% | [3] -20.2% | [4] -39% | [5] -80.7% | [6] -25.6%

CNCCc1c[nH]c2ccc(O)cc12
inactive: [1] -2.15% | [2] -8.6% | [3] -1.35% | [4] -39.5% | [5] 18.9% | [6] -10.7%

C[C@]12C=CC(=O)C=C1CC[C@@H]1[C@@H]2C(=O)C[C@]2(C)C(=O)CC[C@@H]12
inactive: [1] -11.4% | [2] -19.1% | [3] 2.05% | [4] -1.85% | [5] -4.4% | [6] 4.95%

COc1cccc(C=C2C(=O)NC(=S)NC2=O)c1O
inactive: [1] -8.95% | [2] -12.6% | [3] -4.35% | [4] 15.7% | [5] -2.25% | [6] 26.6%

CC(CN1CCCCCC1)C(C#N)(c1ccccc1)c1ccccc1 (configuration not stated)
inactive: [1] 7.4% | [2] 13.2% | [3] 25.4% | [4] 49.5% | [5] 46% | [6] 10.3%

CCC(C)CC(C)N (configuration not stated)
inactive: [1] 0.6% | [2] 2.7% | [3] 14.5% | [4] 2.65% | [5] -2.45% | [6] 9.15%

CN1CCc2ccc(O)cc2C1
inactive: [1] 16.3% | [2] 5.6% | [3] 3.95% | [4] -7.5% | [5] 15.7% | [6] 10.6%

O=C(O)C(Cl)(Cl)Cl
inactive: [1] -0.6% | [2] -22.6% | [3] -15.8% | [4] 14.4% | [5] -17.4% | [6] 21.1%

CCC(CO)N=Cc1ccccc1O.CCC(CO)N=Cc1ccccc1O.[Ni] (configuration not stated)
inactive: [1] 40% | [2] 1.3% | [3] 31.9% | [4] -44.1% | [5] 8.7% | [6] 25.5%

C/C=C/c1cc2n(c1)C(=O)c1cc(OC3OC(C)C(NC)C(C)(O)C3O)c(C)c(O)c1NC2O (configuration not stated)
inactive: [1] 20.9% | [2] 1.1% | [3] 20.8% | [4] 2.75% | [5] 14.2% | [6] -47.4%
